Measurements reported in PubChem BioAssay AID2289 (National Center for Advancing Translational Sciences (NCATS), 2010).
Out of some 340,000 compounds screened, about 3,300 (0.97%) were called active. Not shown: some 9% with an inconclusive outcome. Calls come from the whole dose curve; as a rule, active = well fitted inhibition curve with a large enough effect; inconclusive = small, poorly fitted or top-dose-only effect, or effect the other way; inactive = flat fitted curve, though single readings scatter. The list shows a part of the results.

Test: qHTS Assay for Modulators of miRNAs and/or Inhibitors of miR-21; note: nearly all actives have a fitted effect of over 55% in size
Settings: HeLa miR-21-FLuc reporter, luciferase luminescence, 48 h; actives lower the signal
Description: MLSCN Grant: 1 R21 NS059478-01 Assay Provider: Qihong Huang, The Wistar Institute NCGC Assay Overview: MicroRNAs (miRNAs) are endogenously encoded small (~20-25 nucleotides), nonprotein-coding RNAs that are involved in post-transcriptional repression of target messenger RNAs (mRNAs) (Le and Hannon, 2004). Estimated to be involved in the regulation of 30% of all protein-coding mRNAs (Filipowicz et al., 2008), miRNAs play a significant role in many biological processes including cellular differentiation and tissue development (Ghildiyal and Zamore, 2009).
NCGC Assay Protocol Summary: Reagents: HeLa cells stably expressing firefly luciferase (FLuc) under the control of a CMV promoter (upstream) and a miR-21 binding sequence directly downstream of the gene. These cells endogenously express miR-21. Control compounds used were compound C3 (provided by collaborator), N6-phenyladenosine (MP Biomedicals, 0215379625), and DMSO. Assay Summary: 6uL of HeLa miR-21-FLuc cells in assay buffer (DMEM, Invitrogen #21063-029; 10% FBS, HyClone #SH30071.03) were dispensed at 2000cells/well (3.3 x 10^5 cells/mL) into Greiner solid-white TC-treated 1536-well plates using a Multidrop Combi (Thermo Fisher Scientific). Plates were incubated for one hour at 37 degree Celsius, 95% humidity, 5% CO2. These assay plates were then treated with 23nL of compound or DMSO using a Kalypsys pin tool, which allows for delivery of a 24-point titration of each compound to the assay plate, with a final compound concentration ranging from approximately 40uM to 5pM. Assay plates were then incubated for 48 hours. After incubation, plates were allowed to come to RT for one hour prior to delivery of 3uL of 3X luciferase detection reagent. After a 15 minute incubation to allow for cell lysis, luciferase activity was measured using a ViewLux CCD imager (PerkinElmer), with an average exposure time of 2-12 seconds. Keywords: NIH Roadmap, MLPCN, MLSMR, qHTS, miR-21, microRNA, firefly luciferase, FLuc.
Potency is the fitted concentration of half-maximal effect.

Potency, active:
COc1ccccc1C(=O)OCc1cc(=O)n2c(C)csc2n1 10.4 µM
COc1ccccc1NC(=O)C/C(C)=N/NC(=O)c1ccccn1 1.85 µM
COc1cc(/C=N/O)ccc1OCc1ccccc1Cl 2.93 µM
c1ccc2c(c1)ccc1nnc(SCc3ccc4c(c3)OCCO4)n12 16.5 µM
O=c1[nH]n(CC2COC3(CCCCC3)O2)c(=O)c2ccccc12 (stereo not drawn) 16.5 µM
CC(/C=C/c1ccc(OCc2ccccc2)cc1)=N\O 2.07 µM
Cc1c(C)n(CCc2ccccc2)c2ncnc(NCCO)c12 4.14 µM
c1ccc(CN2CCN(c3nc4ccccc4s3)CC2)cc1 1.31 µM
Cc1oc(C(C)(C)C)cc1C(=O)Nc1ccc(C(=O)O)cc1 8.26 µM
O=C(Nc1cccc(O)c1)c1c(O)c2ccccc2[nH]c1=O 1.47 µM
CC(C)n1cc(/C=N/Nc2ccc(Cl)c(C(=O)O)c2)c2ccccc21 3.29 µM
CCCc1cc(=O)n2[nH]c(-c3ccccc3)cc2n1 4.14 µM
O=C(NC(=S)Nc1cnc2ccccc2c1)c1ccccc1 0.585 µM
Cc1ccc(C(=O)Nc2cc3c(cc2Cl)OCCCO3)cc1 1.31 µM
O=C(c1ccc(-c2cccc(C(F)(F)F)c2)o1)N1CCOCC1 14.7 µM
Cn1cc(Cl)c(C(=O)N/N=C/c2ccc3c4c(cccc24)CC3)n1 1.65 µM
CCOC(=O)C1CCCN(c2ncnc3c2oc2ccccc23)C1 (stereo not drawn) 16.5 µM
O=C(O)c1cccc(N/N=C/C2=C(Cl)c3cc(Cl)ccc3SC2)c1 0.261 µM
O=C(Nc1ccc(Br)cc1)C1Cc2ccccc2O/C1=N\O (stereo not drawn) 7.36 µM
COc1cccc(C(=O)/C=C/Nc2ccc(S(=O)(=O)Nc3cnc4ccccc4n3)cc2)c1 7.36 µM
CC(=O)Cn1nnc2sc(-c3ccccc3)cc2c1=O 1.85 µM
CN(C)/C=C/C(=O)c1cnc(-c2ccccc2Cl)s1 18.5 µM
Cc1cc2cc(C=C(C#N)C#N)c(Cl)nc2cc1C 7.36 µM
COC(=O)c1c(C)[nH]c(C(=O)OCc2ccc(F)cc2)c1C 2.07 µM
O=C(Nc1nc2ccccc2s1)Nc1ccc(F)cc1F 0.736 µM
c1ccc(COc2ccc(CN3CCN(c4ccccn4)CC3)cc2)cc1 6.56 µM
C/C(=N\NC(=O)c1nn(C)c(C)c1Br)c1cccc(NC(=O)c2ccc(F)cc2)c1 1.85 µM
COc1ccccc1N1CCN(/N=C/c2cccc(Cl)c2)CC1 6.56 µM
N/C(=N\OC(=O)c1cccs1)c1cccc(Br)c1 8.26 µM
O=C(O)c1cccc(N/N=C/c2cccs2)c1 0.0826 µM
Cc1ccnc(SCC(=O)N2CCc3ccccc32)n1 7.36 µM
Cc1cc(/C=C\c2ccccc2)nc2ccccc12 7.36 µM
CCn1c(O)c(N=Nc2ccc3ccccc3n2)c2ccccc21 1.04 µM
Cc1ccc(/C=N/n2c(C)nc3ccccc3c2=O)s1 6.56 µM
CN(C(=O)c1ccc2c(Cl)c3c(nc2c1)CCC3)c1ccccc1 14.7 µM
CCOc1ccc2c(c1)c(N=Nc1cccc(C(=O)O)c1)c(O)n2C 6.56 µM
COCC1CCN(C(=O)c2cc(COc3cc(C)c(Cl)c(C)c3)on2)C1 (stereo not drawn) 13.1 µM
CSc1ncc(-c2ccc(Cl)cc2)[nH]1 1.65 µM
CC(=O)/C=C(\C)N=Nc1c(O)[nH]c2ccccc12 18.5 µM
O=C(NNc1nc2cc3c(cc2s1)OCCO3)c1ccccc1 14.7 µM
COc1ccc(C(=O)Nc2ccc(N3CCCC3)cc2)cc1OC 4.65 µM
CCCSc1nsc(NC(=O)CC)n1 0.521 µM
COc1ccc(O)c(/C=N/N2CCCCC2)c1 5.21 µM
Cc1cccc(NC(=O)c2sc3nc(N)c(C#N)cc3c2N)c1 4.14 µM
Cc1c(-c2ccc(Br)cc2)nc2ccccn12 1.47 µM
C/C(=N\Nc1nc2ccccc2s1)c1ccc2c(c1)OCO2 10.4 µM
Clc1ccc(N/N=C/c2ccncc2)cc1Cl 8.26 µM
C=CCn1c2ccccc2c(=O)c2cc(C#CC3(O)CCCCC3)ccc21 0.414 µM
Nc1nc(Nc2cccc(Cl)c2)nc(NCc2ccco2)c1[N+](=O)[O-] 13.1 µM
CCc1c(C)sc(NC(=O)c2cccs2)c1C#N 5.21 µM
COc1ccc(NC(=S)c2ccccc2)cc1 6.56 µM
N/C(Cc1ccc([N+](=O)[O-])cc1)=N\OC(=O)c1ccccc1F 16.5 µM
Cc1ccccc1-c1nnc(-c2ccc(Cl)cc2)o1 2.07 µM
COc1ccc(/C=C2\Cc3ccccc3C2=O)cc1OC 14.7 µM
Cc1ccc(OCCn2cnc3c(N)ncnc32)cc1 16.5 µM
COc1cc(SC)ccc1C(=O)NCCOc1ccccc1Cl 2.93 µM
COc1ccc(CNc2nc(-c3ccccc3)nn2C(=O)c2ccc([N+](=O)[O-])cc2)cc1 14.7 µM
C=C(C)CNC(=O)CCc1nnc(Cc2cccc(C(F)(F)F)c2)o1 11.7 µM
Cc1occc1C(=O)N/N=C/c1ccc(Br)s1 6.56 µM
Cc1ccc(OCCSc2nc(N)cc(N)n2)cc1 4.65 µM
COc1ccccc1C(=O)Nc1ccc2c(c1)OCO2 9.27 µM
CCn1nc(C)c(/C=N/NC(=O)Cc2ccc(Cl)cc2)c1C 11.7 µM
CCCc1cc(C(=O)Nc2cc(Cl)ccc2O)no1 2.07 µM
Cn1c(CNc2ccc(O)cc2)nc2ccccc21 16.5 µM
C=CCN1C(=O)C(=O)N(Cc2nc3ccccc3s2)C1=O 11.7 µM
Cn1c(C(=O)N2CCc3ccccc3C2)cc2oc3ccccc3c21 10.4 µM
CC(=O)c1cnc2cc(-c3ccc(C)cc3)nn2c1C 1.04 µM
COc1cccc(C(=O)Nc2ccc3c(c2)C(=O)c2ccccc2C3=O)c1 2.93 µM
